Shown are actives, neighbours in structure and some others; about 3.3% of the full set was active somewhere.
MazF activator: activators of E. coli MazEF toxin-antitoxin RNase, primary screen, biochemical, fluorescence, uHTS. Endoribonuclease toxin MazF (Escherichia coli (strain K12)), P0AE70. FAM/BHQ RNA-DNA oligo cleavage fluorescence, 5 h. activation, % at 20 µM. actives 0.32% (n = 350,000). AID 504720, 2011; in the data active = activation above about 50%
Target sequence (P0AE70 whole entry, looked up): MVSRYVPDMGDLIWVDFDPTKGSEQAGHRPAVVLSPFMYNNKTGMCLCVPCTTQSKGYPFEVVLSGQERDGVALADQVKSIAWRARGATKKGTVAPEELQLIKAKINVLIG
PriA SSB inh: inhibitors of Klebsiella pneumoniae PriA binding to SSB C-terminal tail, primary screen, biochemical, AlphaScreen; AlphaScreen SSBct-PriA binding, biotinylated peptide; AID 1272365, 2023; inhibition, % at 33 µM; PriA–SSB C-terminal tail interaction (Klebsiella pneumoniae); actives 0.6% (n = 430,000); in the data active = inhibition mostly above about 37%, no sharp cut-off; inactive = mostly below about 20%
BoNT-F LC inh: BoNT/F light chain protease inhibitors, primary screen, biochemical, flow cytometry, MLPCN library | Multiplex microsphere protease cleavage assay | inhibition, % at 10 µM | actives 0.22% (n = 360,000) | AID 588497, 2011; in the data active = inhibition above about 35%, passing the limit was not always enough; inconclusive = no clear call, values can overlap the other calls
BoNT A protease: BoNT/A light chain protease inhibitors, primary screen, biochemical, flow cytometry, MLPCN library | Botulinum neurotoxin type A light chain protease (Clostridium botulinum A str. ATCC 3502) | inhibition, % at 10 µM | multiplex microsphere protease substrate cleavage | actives 0.17% (n = 360,000)
Anthrax LF inh2: Bacillus anthracis LF protease inhibitors, primary screen, biochemical, multiplex microsphere, MLPCN library; multiplex microsphere protease cleavage assay; inhibition, % at 10 µM; actives 0.12% (n = 360,000); Lethal factor (Bacillus anthracis), P15917; AID 588501, 2011
Bead autofluor: counter-screen for toxin protease inhibitors: compound fluorescence; compound autofluorescence counterscreen, microsphere flow cytometry; hits give high values; fluorescence intensity (test concentration not listed); actives 3.1% (n = 360,000); AID 624483; in the data active = fluorescence intensity above about 16000; inconclusive = no clear call, values can overlap the other calls
BoNT-A LC CP1: BoNT/A light chain protease inhibitors, confirmation, biochemical, flow cytometry, cherry pick 1; AID 602139, 2011; actives 3% (n = 720); shares compounds with BoNT-F LC inh; multiplex microsphere protease assay; inhibition, % at 10 µM; in the data active = inhibition above about 32%
BoNT-F LC CP1: BoNT/F light chain protease inhibitors, confirmation, biochemical, flow cytometry, cherry pick 1 | 720 tested, under 10 active | multiplex microsphere protease cleavage assay | shares compounds with BoNT-F LC inh | inhibition, % at 10 µM | AID 602140, 2011; call rule not given here
LF protease CP1: Bacillus anthracis LF protease inhibitors, confirmation, biochemical, multiplex microsphere, cherry pick 1; shares compounds with BoNT-F LC inh; AID 602142, 2011; 720 tested, under 10 active; multiplex microsphere protease cleavage assay; inhibition, % at 10 µM; call rule not given here
Each line names hits and unclear results; the compound was inactive in the other large screens (follow-up assays come after a bar, where shown). Rule as the data show it, unless noted: active = inhibition above about 30%; inconclusive = no clear call, values can overlap the other calls; inactive = below that.

COc1ccc(OC)c(-c2ccc(=O)n(CCNC(=O)C(C)Oc3ccccc3F)n2)c1 (centres undefined)	none (no result: MazF activator, BoNT-F LC inh, BoNT A protease, Anthrax LF inh2, Bead autofluor)
CC(=O)Nc1ccc(SCCCC(=O)Nc2cc(C)on2)nn1	none (no result: MazF activator, BoNT-F LC inh, BoNT A protease, Anthrax LF inh2, Bead autofluor)
C=CCn1c(SCC(N)=O)nc2scc(-c3ccc(Cl)cc3)c2c1=O	none (no result: MazF activator, BoNT-F LC inh, BoNT A protease, Anthrax LF inh2, Bead autofluor)
Cc1ccc(C)c2nc(N3CCCC3)c(C#N)cc12	BoNT A protease 36 | BoNT-A LC CP1 inactive | BoNT-F LC CP1 inactive | LF protease CP1 inactive
N=C1SC2CS(=O)(=O)CC2N1/N=C\c1ccccc1 (centres undefined)	none (no result: MazF activator, BoNT-F LC inh, BoNT A protease, Anthrax LF inh2, Bead autofluor)
COc1ccc(CNc2nc3nc(C)c(Cl)c(C)n3n2)cc1	none
COc1ccc(-c2cc(C(=O)Nc3ccc(F)cc3F)no2)cc1	Anthrax LF inh2 32 | BoNT-A LC CP1 inactive | BoNT-F LC CP1 inactive | LF protease CP1 inactive
O=[N+]([O-])c1ccc(C2=NN(c3ccccc3)C(c3ccco3)C2)cc1 (centres undefined)	BoNT-F LC inh inconclusive, BoNT A protease 59, Anthrax LF inh2 31, Bead autofluor 18109 | BoNT-A LC CP1 59 | LF protease CP1 inactive
O=C(Nc1ccccc1)OC1CCCCc2cccnc21 (centres undefined)	BoNT-F LC inh inconclusive, BoNT A protease inconclusive, Anthrax LF inh2 30 | BoNT-A LC CP1 inactive | BoNT-F LC CP1 inactive | LF protease CP1 inactive
Cc1cc(C)nc(SCc2ccc(Cl)cc2)n1	Anthrax LF inh2 32 | BoNT-A LC CP1 inactive | BoNT-F LC CP1 inactive | LF protease CP1 inactive
CCCN1CCCc2cc(CCNC(=O)C(=O)NCCc3ccccc3)ccc21	none (no result: MazF activator, BoNT-F LC inh, BoNT A protease, Anthrax LF inh2, Bead autofluor)
C/C(=N\N(C)C)C1=C(O)c2ccccc2C1=O	none (no result: PriA SSB inh)
CCOc1ccc(S(=O)(=O)N2CN3CCN(C3)C2)cc1	none
CC(=O)c1cc2c(cc1NS(=O)(=O)c1cccc(C(=O)O)c1)OCO2	none
CCOc1cc2nc3c4ccccc4n(C)c3nc2cc1OCC	BoNT A protease 48 | BoNT-A LC CP1 inactive | BoNT-F LC CP1 inactive | LF protease CP1 inactive
O=C(NC1CS(=O)(=O)CC1NCc1ccccc1)c1ccccc1 (centres undefined)	BoNT-F LC inh 72 | BoNT-A LC CP1 inactive | BoNT-F LC CP1 inactive | LF protease CP1 inactive
COc1ccc(OC)c2sc(N3CCN(C(=O)[C@@H]4COc5ccccc5O4)CC3)nc12	none (no result: MazF activator, BoNT-F LC inh, BoNT A protease, Anthrax LF inh2, Bead autofluor)
O=C(Nc1ccc(Nc2ccccc2)cc1)c1c(F)c(F)c(F)c(F)c1F	Anthrax LF inh2 40 | BoNT-A LC CP1 inactive | BoNT-F LC CP1 inactive | LF protease CP1 inactive
COc1cccc(-c2ccc(=O)n(Cc3nc(-c4ccccc4Br)no3)n2)c1	none (no result: MazF activator, BoNT-F LC inh, BoNT A protease, Anthrax LF inh2, Bead autofluor)
O=C(CN1CCN(c2ccccn2)CC1)N1CC(O)CO1 (centres undefined)	none
Cc1nc2c(ccc3nc(NC(=O)Cc4cccs4)sc32)s1	none (no result: MazF activator, BoNT-F LC inh, BoNT A protease, Anthrax LF inh2, Bead autofluor)
O=C(O)c1cc(-c2ccccc2)c(N2CCOCC2)s1	BoNT A protease 84, Anthrax LF inh2 69 | BoNT-A LC CP1 inactive | BoNT-F LC CP1 inactive | LF protease CP1 inactive
CCOc1ccc(-c2noc(CCCC(=O)NC3CCCCC3)n2)cc1OC	none
COC(=O)C1CC(Oc2ccccc2F)CN1C(=O)c1cccnc1OC (centres undefined)	none (no result: MazF activator, BoNT-F LC inh, BoNT A protease, Anthrax LF inh2, Bead autofluor)
CCN1C(=O)c2ccc(C(=O)Nc3nccs3)cc2C1=O	none (no result: BoNT-F LC inh, BoNT A protease, Anthrax LF inh2, Bead autofluor)
CCOc1ccccc1OCC(=O)Nc1ccc(Cl)cc1C(=O)c1ccccc1	none
O=[N+]([O-])c1ccc(Sc2cccc3cccnc23)c2cccnc12	Anthrax LF inh2 30 | BoNT-A LC CP1 inactive | BoNT-F LC CP1 inactive | LF protease CP1 inactive
O=C(Nc1cccc(C(F)(F)F)c1)c1sc(Cl)nc1C(F)(F)F	BoNT-F LC inh 40, Anthrax LF inh2 33 | BoNT-A LC CP1 inactive | BoNT-F LC CP1 inactive | LF protease CP1 inactive
CCOc1ccc(CC2c3cc(OCC)c(OCC)cc3CCN2C(=O)CN2CCN(C)CC2)cc1OCC (centres undefined)	BoNT-F LC inh 35 | BoNT-A LC CP1 inactive | BoNT-F LC CP1 inactive | LF protease CP1 inactive
CCOC(=O)C1CCN(CC(=O)c2c(C)n(C)c3ccc(OC)cc23)CC1	BoNT-F LC inh 39 | BoNT-A LC CP1 inactive | BoNT-F LC CP1 inactive | LF protease CP1 inactive
CC1=C(C(=O)Nc2cccnc2)C(c2cccnc2)n2nc(-c3cccs3)nc2N1 (centres undefined)	none
NC(=O)C(c1ncc(C(F)(F)F)cc1Cl)c1c(Cl)cccc1Cl (centres undefined)	BoNT-F LC inh 48, BoNT A protease inconclusive, Anthrax LF inh2 inconclusive, Bead autofluor inconclusive | BoNT-A LC CP1 inactive | BoNT-F LC CP1 inactive | LF protease CP1 inactive
O=S(=O)(Nc1cc2nc3ccccc3nc2n1Cc1ccccc1)c1ccc(Cl)cc1	BoNT A protease 33 | BoNT-A LC CP1 inactive | BoNT-F LC CP1 inactive | LF protease CP1 inactive
Cc1ccc(-c2csc(NC(=O)c3ccccc3F)c2C(=O)O)cc1	BoNT-F LC inh 35 | BoNT-A LC CP1 inactive | BoNT-F LC CP1 inactive | LF protease CP1 inactive
O=C(Nc1nc(-c2cc(Cl)ccc2Cl)cs1)c1c(F)cccc1F	none (no result: MazF activator, BoNT-F LC inh, BoNT A protease, Anthrax LF inh2, Bead autofluor)
Cc1ccc(SCCC(=O)Nc2ccccc2C(=O)NC2CCCCC2)cc1	BoNT-F LC inh 39 | BoNT-A LC CP1 inactive | BoNT-F LC CP1 inactive | LF protease CP1 inactive
O=S(=O)(c1ccc(Cl)cc1)N1CCN(c2ccccn2)CC1	BoNT-F LC inh 48 | BoNT-A LC CP1 inactive | BoNT-F LC CP1 inactive | LF protease CP1 inactive
Cc1n[nH]c(C)c1CCNC(=O)C1CCC(=O)N(CCc2cccc(F)c2)C1 (centres undefined)	BoNT-F LC inh 35, Bead autofluor inconclusive | BoNT-A LC CP1 inactive | BoNT-F LC CP1 inactive | LF protease CP1 inactive
Cn1cc(CC(=O)NCCCN2CCCC2)c2ccccc21	BoNT-F LC inh 36 | BoNT-A LC CP1 inactive | BoNT-F LC CP1 inactive | LF protease CP1 inactive
COc1ccccc1Cn1c(=S)[nH]c2ccc(Br)cc2c1=O	Anthrax LF inh2 31 | BoNT-A LC CP1 inactive | BoNT-F LC CP1 inactive | LF protease CP1 inactive
O=C(Cc1c[nH]c2ccccc12)N1CCC(Oc2cccnn2)C1 (centres undefined)	none (no result: MazF activator, BoNT-F LC inh, BoNT A protease, Anthrax LF inh2, Bead autofluor)
Cc1ccccc1NC(=O)CN(c1ccc(F)cc1)S(C)(=O)=O	BoNT-F LC inh 42 | BoNT-A LC CP1 inactive | BoNT-F LC CP1 inactive | LF protease CP1 inactive
Cc1noc(Cc2ccccc2NC(=O)c2csc(-c3ccccc3)n2)n1	none (no result: MazF activator, BoNT-F LC inh, BoNT A protease, Anthrax LF inh2, Bead autofluor)
